Assay results taken from PubChem BioAssay AID1777 (Sanford-Burnham Center for Chemical Genomics, 2009).
About 50 (0.02%) of roughly 280,000 compounds were called active. No stated cut-off is given here; in the data, active means activation above about 50% (passing the limit was not always enough); inactive means the rest. The full list was thinned out, with actives kept by preference. Results with a measured potency or affinity are listed apart.

Each compound was assayed against Kappa-type opioid receptor (Homo sapiens) (UniProt P41145) (assay: KOR agonists, beta-arrestin recruitment, primary screen, cell-based, luminescence, uHTS (AID 1777)). Conditions: at 10 µM, stronger effect = higher value.
Sequence of Kappa-type opioid receptor (Homo sapiens) (P41145 whole entry, looked up): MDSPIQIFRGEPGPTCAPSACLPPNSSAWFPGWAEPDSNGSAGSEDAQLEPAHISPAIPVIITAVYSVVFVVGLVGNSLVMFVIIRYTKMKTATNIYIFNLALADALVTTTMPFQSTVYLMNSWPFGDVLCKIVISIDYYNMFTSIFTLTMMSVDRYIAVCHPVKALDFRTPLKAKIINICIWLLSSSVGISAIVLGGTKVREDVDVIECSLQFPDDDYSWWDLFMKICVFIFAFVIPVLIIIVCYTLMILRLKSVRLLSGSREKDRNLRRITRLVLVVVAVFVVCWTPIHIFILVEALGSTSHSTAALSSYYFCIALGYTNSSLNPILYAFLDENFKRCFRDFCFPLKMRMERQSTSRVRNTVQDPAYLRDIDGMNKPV

activation, inactive:
Cc1nc(C)c(NC(=O)OC(C)C)cc1NC(=O)OC(C)C -4.7%, Cc1ccc2c(CC(=O)NCC3COc4ccccc4O3)coc2c1 (stereo not drawn) -4.2%, CC1=CC(C)(C)N(C)C(=O)N1c1ccc(Cl)cc1 7.6%, O=C1C2ON(c3ccccc3)C(c3cccnc3)C2C(=O)N1c1ccccc1 (stereo not drawn) -3.9%, N#Cc1ccc(-c2ccc(F)cc2)nc1SCC(=O)Nc1sc2c(c1C#N)CCC2 -1%, COc1ccccc1NC(=O)CSc1nnc(-c2ccccn2)n1Cc1ccco1 17.1%, CCC(C)(C(=O)NC1CCCC1)N(Cc1ccco1)C(=O)c1ccc2c(c1)OCO2 (stereo not drawn) 10.3%, Cc1ccc(O)c(N=Nc2ccc(S(=O)(=O)N3CCCC3)cc2)c1 -0.2%, O=C(NCC1CCCO1)C1CCCN(S(=O)(=O)c2ccc(Br)cc2)C1 (stereo not drawn) 0.4%, CCc1ccccc1NC(=O)c1cccc(N2C(=O)C3C4CCC(C4)C3C2=O)c1 (stereo not drawn) 3.3%, CC(=O)N(Cc1ccco1)C1(C(=O)NC2CCCCC2)CCCCC1 2.1%, CC[n+]1c(-c2ccc(C)cc2)csc1Nc1c(C)n(C)n(-c2ccccc2)c1=O -4.9%, CCn1c(=O)c(-c2ccccc2)c(O)c2ccccc21 1.3%, Cc1cc(C)n(-c2cccc(CN3CCC(CO)(Cc4ccccc4)CC3)c2)n1 -3.3%, CCOc1ccccc1NC(=O)CCn1cccc1 -0.4%, Cn1c(=O)c2c([nH]c(OCc3ccc(Cl)cc3Cl)[n+]2Cc2ccc(F)cc2)n(C)c1=O 6.8%, CCC(C)(C(=O)NC1CCCC1)N(C(=O)c1cnccn1)c1ccccc1 (stereo not drawn) -12.3%, COc1cc(OC)cc(C(=O)NCC(=O)N2CCCCC2)c1 -0.7%, CCC(C)(C(=O)NC1CCCCC1)N(Cc1cccs1)C(=O)c1ccc(=O)[nH]c1 (stereo not drawn) -6.4%, OCCCCNCc1ccc(OCc2ccc(Cl)cc2Cl)cc1 3.1%, Clc1cccc(CSc2nnc(-c3cccnc3)n2Cc2ccco2)c1 -4.9%, N#C/C(=C\c1ccc(-c2nc3ccccc3s2)o1)C(N)=O 0.2%, CC(=O)N1CCN(c2ccc(NC(=O)c3cc(Cl)ccc3Cl)cc2)CC1 -3.7%, COc1cc(S(=O)(=O)NC2CCCC2)ccc1-n1cnnn1 -0.2%, CC(=O)N1CCC(C(=O)NC2CC(C)(C)Cc3c2cnn3-c2ccc(F)cc2)CC1 (stereo not drawn) -2.2%, Cc1cc(C)n(CCNC(=O)c2cc(COc3ccc4ncccc4c3)on2)n1 0.2%, COC(=O)c1ccc(NC(=S)N(Cc2cccnc2)Cc2ccco2)cc1 -0.8%, Cn1cccc1/C=N/N1CCN(Cc2cccc3ccccc23)CC1 3%, NC(=O)CSc1nnc(-c2ccccn2)n1Cc1ccco1 2.2%, O=C1CN(CC(=O)N2CCCCC2)c2ccccc2O1 -1.4%, COc1cccc(CN2CC(C(=O)N(C)Cc3nc(C)cs3)CCC2=O)c1 (stereo not drawn) -2.2%, COc1ccc(OC)c2[nH]c(=O)c(CCNC(=S)NC(C)(C)C)cc12 -9%, Cc1ccc2nc(C)c(C(=O)N/N=C/c3ccc(N4CCOCC4)cc3)cc2c1 3%, Cc1ccc(C(=O)NC(=S)Nc2cccc(NC(=O)c3ccccc3Cl)c2)cc1[N+](=O)[O-] 1.9%, CCCOC(=O)NC1C(NC(=O)OCCC)N(C)C(=O)N1C (stereo not drawn) -2.1%, NC1=NC(c2cn[nH]c2-c2ccc(F)cc2)n2c(nc3ccccc32)N1 (stereo not drawn) 0.5%, COc1ccc(C[C@H]2CN3C(=NC[C@H]3C)N2CCNC(=O)c2ccc(C)c(Br)c2)cc1 12.5%

activation, active:
CC[C@@H](C(=O)[C@@H](C)[C@@H](O)[C@H](C)CCc1ccc(C)c(O)c1C(=O)O)[C@H]1O[C@](CC)([C@H]2CC[C@](O)(CC)[C@H](C)O2)C[C@@H]1C 83.4%
